PubChem BioAssay

Assay: JC-1 mitochondrial signal, unstimulated adipocytes – cell-based, JC-1 fluorescence, 3T3-L1 adipocytes, 24 h, 100 nL compound, profiling panel (AID 1168); further: test concentration not given here
Settings: JC-1 mitochondrial fluorescence, higher = more signal, called active from +8 up or from −8 down

z-score, inactive:
COC(=O)[C@@]1(Cc2ccc(OC)cc2)[C@H]2c3cc(C(=O)N(C)C)n(Cc4ccc(C)c(F)c4F)c3C[C@H]2CN1C(=O)c1ccccc1 -0.589, [N-]=[N+]=NCc1ccccc1C[C@]1(C(=O)N2CCCCC2)N=C(c2ccc(OCCCO)cc2)O[C@H]1c1ccccc1CN=[N+]=[N-] -0.539, CC(C)[Si](OCC[C@H]1O[C@]2(C(=O)N(Cc3ccccc3)c3ccccc32)[C@@H](C)[C@@H]1[Si](C)(C)O)(C(C)C)C(C)C 0.578, C=CCC(OC(C)=O)[C@@H]1[C@@H](N(Cc2ccc(-c3cccc(C(F)(F)F)c3)o2)C(=O)Cc2ccc(F)cc2)c2cc(OCCCO)ccc2N1C(=O)c1ccc(-c2ccccc2)cc1 (stereo partly specified) -1.64, C=C[C@H](OC)[C@@H](OC(=O)Nc1ccc(SC)cc1)c1ccc(O)c(F)c1 3.02, O=C1O[C@H](c2ccccc2)[C@H](c2ccccc2)N2[C@H]1[C@@H](C(=O)NC[C@H](O)c1ccccc1)[C@]1(C(=O)Nc3ccc(C#CC4(O)CCCCCC4)cc31)[C@H]2c1ccc(OCCO)cc1 1.78, CC(C)C[C@@H]1NC(=O)[C@H](CC(C)C)NC(=O)[C@@]23C(=O)N[C@@H](Cc4ccccc4)C2[C@H](C)[C@@]2(C)O[C@H]2C3/C=C/CC/C=C/CNC1=O (stereo partly specified) -0.141, O=C1NC(=O)C2C1C=CC(C(O)C=Cc1ccc([N+](=O)[O-])cc1)N2Nc1ccccn1 (stereo unspecified) -0.304, NC(=O)NCC#Cc1ccc2c(c1)[C@]1(C(=O)N2)[C@H](C(N)=O)[C@H]2C(=O)O[C@H](c3ccccc3)[C@H](c3ccccc3)N2[C@@H]1c1ccccc1OCCO -0.287, CCOC(=O)C[C@H]1[C@H](OC(=O)c2cc3ccccc3oc2=O)[C@@H](NC(=O)C2CCCCC2)c2cc(OCCCO)ccc2N1C(=O)c1ccc2ccccc2n1 -0.734, COc1cc2c(cc1OC)CN(C(=O)[C@H]1[C@@H]3C(=O)O[C@@H](c4ccccc4)[C@@H](c4ccccc4)N3[C@@H](c3ccc(O)cc3)[C@]13C(=O)Nc1ccc(C#CC4(O)CCCCCC4)cc13)CC2 -0.263, O=C1OCCC/C=C\[C@H]2OC34C=CCN(CCN5CCOCC5)C(=O)[C@H]3N(CCCCCO)C(=O)[C@@H]4C12 (stereo partly specified) 0.348, C[N+](C)(C)CCCCNC(=O)[C@H]1C[C@H]2C(=O)NCC(=O)N2[C@H]1c1cccc(OCCO)c1 -0.373, O=C1C[C@@](C(=O)NC2CC2)(c2ccc([N+](=O)[O-])cc2)[C@@H](c2ccc(CO)cc2I)N1CC12CC3CC(CC(C3)C1)C2 -0.869, C=C(CCCC)/C(=C/C[C@@H](OC(=O)c1ccncc1)c1cccc(OCCO)c1)c1cc(C(=O)OC)ccc1OC 0.244, Cc1ccc(S[C@]2(C(=O)NCCCN(C)C)CC(=O)N(Cc3ccccc3)[C@@H]2c2ccc(CO)cc2I)cc1 -0.645, O=C1O[C@H](c2ccccc2)[C@H](c2ccccc2)N2[C@H]1[C@@H](C(=O)Nc1nc3ccccc3s1)[C@]1(C(=O)Nc3ccc(C#CC4(O)CCCCCC4)cc31)[C@H]2c1ccc(O)cc1 -2.4, O=C(NCc1ccccc1)[C@@]1(Cc2ccccc2)COC(c2ccc(OCCCO)cc2)=N1 0.558, C=C(CCCC)/C(=C/C[C@@H](OC(=O)c1ccncc1)c1ccc(CO)o1)c1cnc2ccccc2c1 -0.586, O=C1C2C=CC(C(O)C#Cc3ccccc3)N(Nc3ccccc3)C2C(=O)N1c1ccccc1 (stereo unspecified) -0.869, CCCC=C(CCC)[C@@H](NC(=O)c1ccc(C(F)(F)F)cc1)c1ccccc1 -0.208, COc1ccc(NN2C(C(O)c3cc(OC)c(OC)c(OC)c3)C=CC3C(=O)N(C4CCCCC4)C(=O)C32)cc1 (stereo unspecified) -0.569, C#CCCCON=C1C[C@@H](O)[C@@H](O)[C@@H]2[C@@H]3C(=O)N(Cc4ccc5c(c4)OCO5)C(=O)[C@@H]3CC[C@@H]12 1.44, COC(=O)C1=CC(c2ccc(CO)cc2)=CC(c2cccs2)N(Cc2cccc(OC(F)(F)F)c2)C=C1C(=O)OC (stereo unspecified) -1.25, O=C1O[C@H](c2ccccc2)[C@H](c2ccccc2)N2[C@H]1[C@@H](C(=O)NC[C@H](O)c1ccccc1)[C@]1(C(=O)Nc3ccc(C#CC4=CCCCC4)cc31)[C@H]2c1ccc(OCCO)cc1 1.27, CC[C@H]1C2=C3C(CC[C@H]4C(OC)OC[C@](C)([C@@H]34)N(C(=O)OC(C)(C)C)C2)C(CO)C1CO (stereo partly specified) 0.0846
